Source: PubChem BioAssay AID1159580 (chemical genetic matrix, 2015)
Hit rate of the full screen: of about 5,500 compounds, about 2,000 (36%) were called active. Another 18% or so got no clear call; they are omitted. Cut-off read from the data, not from the text of the source: active = normalized growth mostly below about 0.91 (no sharp cut-off); inconclusive = no clear call, values can overlap the other calls; inactive = mostly above about 0.92. The list shows a part of the results.

Assay: chemical genetic growth profiling, strain panel (AID 1159580);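 note: tested at 20 µM; growth read once vehicle control cultures reached saturation at 30 °C; 1 = growth at the plate median or of vehicle wells; lower values mean less growth of the strain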
Conditions: S. cerevisiae deletion strains, growth OD

Measured: normalized growth

C=Cc1c2[nH]c(c1C)Cc1[nH]c(c(C)c1C=C)C=C1N=C(C=c3[nH]c(c(C)c3CCC(=O)O)=C2)C(CCC(=O)O)=C1C
inactive: locus YAL013W, strain DEP1, stronger effect = lower value 0.99 | locus YAL040C, strain CLN3, stronger effect = lower value 0.989 | locus YCL061C, strain MRC1 (second series), stronger effect = lower value 1.01 | locus YDR363W, strain ESC2, stronger effect = lower value 1.05 | locus YER002W, strain NOP16, stronger effect = lower value 0.987 | locus YGR078C, strain PAC10, stronger effect = lower value 1.01 | locus YJR075W, strain HOC1, stronger effect = lower value 1.01 | locus YMR307W, strain GAS1, stronger effect = lower value 1.01 | locus YNL153C, strain GIM3, stronger effect = lower value 0.799 | locus YNL175C, strain NOP13, stronger effect = lower value 0.993 | locus YNL197C, strain WHI3, stronger effect = lower value 0.972 | locus YNL224C, strain SQS1, stronger effect = lower value 1.01 | locus YOR083W, strain WHI5 (second series), stronger effect = lower value 1.01
